# Compounds without any hit were thinned out: in the full panel of roughly 83,000, 20% have a hit.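 Assay: single dose, 48 h. Readout: percent growth (0 = no net growth; negative = cell death). Active: <10.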 A number with no mark means an inactive call. Active and inactive are the calls of the source.
# Tests used:
# Assay in all cases: NCI-60 one-dose screen, 48 h (100 = growth as untreated, 0 = no growth, -100 = all killed)
# Details in all cases: 10 µM unless noted
# NCI-H23 lung = test system: NCI-H23 lung
# NCI-H226 lung = test system: NCI-H226 lung
# NCI-H322M lung = test system: NCI-H322M lung
# HOP-62 NSCLC = test system: HOP-62 NSCLC
# NCI-H460 lung = test system: NCI-H460 lung
# NCI-H522 lung = test system: NCI-H522 lung
# A549/ATCC NSCLC = test system: A549/ATCC NSCLC
# 786-0 renal = test system: 786-0 renal
# COLO 205 colon = test system: COLO 205 colon
# DU-145 prostate = test system: DU-145 prostate
# K-562 leukemia = test system: K-562 leukemia
# MDA-MB-231 breast = test system: MDA-MB-231 breast
# SF-268 CNS = test system: SF-268 CNS
# SF-295 CNS = test system: SF-295 CNS
# SF-539 CNS = test system: SF-539 CNS
# UACC-257 melanoma = test system: UACC-257 melanoma
# M14 melanoma = test system: M14 melanoma
# HCT-15 colon = test system: HCT-15 colon
# MALME-3M melanoma = test system: MALME-3M melanoma
# RXF 393 renal = test system: RXF 393 renal
SMILES,growth (NCI-H23 lung),growth (NCI-H226 lung),growth (NCI-H322M lung),growth (HOP-62 NSCLC),growth (NCI-H460 lung),growth (NCI-H522 lung),growth (A549/ATCC NSCLC),growth (786-0 renal),growth (COLO 205 colon),growth (DU-145 prostate),growth (K-562 leukemia),growth (MDA-MB-231 breast),growth (SF-268 CNS),growth (SF-295 CNS),growth (SF-539 CNS),growth (UACC-257 melanoma),growth (M14 melanoma),growth (HCT-15 colon),growth (MALME-3M melanoma),growth (RXF 393 renal)
N#Cc1cccc(/C=C(/C(=O)c2ccccc2)c2ccccc2)c1,81.2%,71.7%,77.8%,94.5%,77.5%,57.8%,62.8%,76.2%,96.8%,37%,1.89% (active),54.5%,51.1%,63.5%,91.9%,43.1%,58.8%,18.9%,–,–
COc1cc2c(-c3nc4cc(Cl)c(F)cc4s3)cc(=O)oc2c(C)c1OC,-48.6% (active),-48.8% (active),7.69% (active),-65.7% (active),-36.1% (active),-83.9% (active),-53.9% (active),-70.2% (active),-46.6% (active),-85.3% (active),-22.6% (active),-50.4% (active),-63.5% (active),-81.5% (active),-89% (active),-77.6% (active),-35.2% (active),-39.1% (active),–,–
Cc1nc2cc(NC(=O)CN3CCN(CCN4C(=O)c5cccc6cccc(c56)C4=O)CC3)ccc2s1,60.9%,48.6%,69.3%,60%,26.5%,53.2%,37.6%,51.4%,47.1%,56.8%,–,72.2%,46.2%,48.3%,59.4%,76.8%,89%,–,70.6%,47.8%
CCOC(=O)C(Cc1ccccc1)(C(=O)OCC)C(Br)C(=O)c1ccccc1 (stereo unspecified),84.4%,88%,83.9%,95.6%,93%,22.5%,80.2%,50%,63%,93%,–,64.2%,88%,94.5%,105%,70.9%,84.1%,41.9%,54.2%,75.5%
COc1ccc(-c2cc(Cc3cccs3)c(=O)n(Cn3cncn3)n2)cc1,102%,96.3%,100%,110%,112%,91.6%,97.3%,104%,117%,124%,98.3%,87.5%,110%,98.9%,101%,105%,107%,101%,–,110%
CC(NC(=O)C(C)Oc1ccc(Cl)cc1Cl)C(=O)O (stereo unspecified),91.9%,92.9%,122%,94.5%,101%,83.6%,116%,97.6%,–,108%,135%,96.8%,102%,97.8%,102%,94.6%,92.2%,98.3%,98.6%,120%
O=C1OC(c2ccc(-c3ccccc3)cc2)=C/C1=C/c1cccs1,88.6%,63.6%,99.7%,101%,105%,63%,83.6%,90.3%,–,103%,87.8%,75.3%,88.5%,95.8%,106%,106%,90.3%,98.1%,98.2%,84.6%
CCOc1ccccc1C(=O)OCC(=O)Nc1cccc(S(=O)(=O)N(C)C)c1,101%,100%,124%,94.2%,102%,95.1%,87.8%,109%,–,115%,104%,110%,122%,160%,100%,93.6%,107%,123%,81.5%,64.6%
Cc1nn(-c2ccc(Cl)cc2)c2nc3c(nc12)C(=O)C(=O)c1ccccc1-3,75.5%,65.2%,65.1%,72.1%,5.27% (active),79.7%,18.2%,89.5%,54.3%,-22% (active),–,40.4%,89.3%,12.1%,–,69.2%,75.5%,73.9%,36.8%,89.6%
Cc1ccc(NC(=O)COC(=O)c2ccc(S(=O)(=O)N3CCCCCC3)cc2)cc1,107%,90.8%,131%,96.4%,106%,96%,97.2%,103%,–,108%,103%,101%,94.6%,88.9%,105%,94.3%,126%,105%,127%,88.9%
CCCCCCC/C(=N\N=C(N)N)c1ccc(O)cc1,57.5%,-8.37% (active),56.9%,43.9%,26.7%,47.7%,51.9%,63.1%,-88.8% (active),53.4%,–,-22.5% (active),45%,55.7%,63.5%,27.1%,24.9%,64%,50.6%,-35.5% (active)
NC(=O)SCC(=O)Nc1ccccc1-c1ccccc1,97.2%,117%,106%,116%,116%,50.1%,91.7%,95.5%,95.3%,–,103%,99.7%,–,109%,89.5%,85.7%,97.7%,107%,158%,138%
O=Nc1ccc(O)c(=O)cc1,70.6%,38.4%,88.3%,88.1%,114%,-74.1% (active),110%,15.9%,-21.6% (active),–,9.11% (active),41.6%,–,125%,47.8%,37.4%,30.4%,10.2%,-4.09% (active),-42.1% (active)
OCCOc1c(Cl)cc(Cl)cc1Cl,101%,111%,114%,108%,108%,108%,93.9%,104%,114%,115%,–,87.3%,103%,100%,102%,90.3%,–,104%,101%,–
Cc1[nH]n(C(N)=S)c(=O)c1N=Nc1ccc(F)c(Cl)c1,102%,87%,110%,92.1%,114%,94.6%,106%,95.6%,–,100%,95.3%,89.1%,92.2%,103%,108%,124%,100%,104%,110%,131%
O=C1CN(CO)C(=O)CN1CO,103%,113%,100%,106%,104%,98.9%,103%,105%,116%,114%,–,108%,105%,101%,115%,99.8%,–,106%,103%,–
COC(=O)[C@]1(CCSC)N[C@H](c2cn(-c3ccccc3)nc2C)[C@@H]2C(=O)N(c3ccccc3)C(=O)[C@@H]21,94.9%,99.7%,115%,107%,106%,97.4%,103%,104%,112%,119%,–,109%,114%,106%,–,113%,–,112%,105%,109%
